# Measured values: the supplement of paper PMC9117331
# Counter-ions that a name gives are not always drawn.
# Legend:
# Conditions in all cases: 0.5 µM; time after treatment 48 h; PC9 signalome
# PC9 [1] = assay: AKT reporter activity score (signed KS statistic vs DMSO) (signed KS statistic (-1 to 1)); higher = stronger activation of the pathway reporter relative to DMSO
# PC9 [2] = assay: RAR reporter activity score (signed KS statistic vs DMSO) (signed KS statistic (-1 to 1)); higher = stronger activation of the pathway reporter relative to DMSO
# PC9 [3] = assay: PKC reporter activity score (signed KS statistic vs DMSO) (signed KS statistic (-1 to 1)); higher = stronger activation of the pathway reporter relative to DMSO
# PC9 [4] = assay: PKA reporter activity score (signed KS statistic vs DMSO) (signed KS statistic (-1 to 1)); higher = stronger activation of the pathway reporter relative to DMSO
# PC9 [5] = assay: p38 reporter activity score (signed KS statistic vs DMSO) (signed KS statistic (-1 to 1)); higher = stronger activation of the pathway reporter relative to DMSO
# PC9 [6] = assay: HIF reporter activity score (signed KS statistic vs DMSO) (signed KS statistic (-1 to 1)); higher = stronger activation of the pathway reporter relative to DMSO
# PC9 [7] = assay: ERK reporter activity score (signed KS statistic vs DMSO) (signed KS statistic (-1 to 1)); higher = stronger activation of the pathway reporter relative to DMSO
# PC9 [8] = assay: JNK reporter activity score (signed KS statistic vs DMSO) (signed KS statistic (-1 to 1)); higher = stronger activation of the pathway reporter relative to DMSO
# PC9 [9] = assay: WNT reporter activity score (signed KS statistic vs DMSO) (signed KS statistic (-1 to 1)); higher = stronger activation of the pathway reporter relative to DMSO
# PC9 [10] = assay: NFkB reporter activity score (signed KS statistic vs DMSO) (signed KS statistic (-1 to 1)); higher = stronger activation of the pathway reporter relative to DMSO
# PC9 [11] = assay: YAP/TAZ reporter activity score (signed KS statistic vs DMSO) (signed KS statistic (-1 to 1)); higher = stronger activation of the pathway reporter relative to DMSO
SMILES,AKT reporter activity score (PC9 [1]),RAR reporter activity score (PC9 [2]),PKC reporter activity score (PC9 [3]),PKA reporter activity score (PC9 [4]),p38 reporter activity score (PC9 [5]),HIF reporter activity score (PC9 [6]),ERK reporter activity score (PC9 [7]),JNK reporter activity score (PC9 [8]),WNT reporter activity score (PC9 [9]),NFkB reporter activity score (PC9 [10]),YAP/TAZ reporter activity score (PC9 [11])
COc1ncc(-c2ccc3nccc(-c4ccnnc4)c3c2)cc1NS(=O)(=O)c1ccc(F)cc1F,-0.778,0.43,0.0478,-0.254,-0.499,0.0783,-0.33,-0.305,0.123,0.192,0.18
CC(=O)Nc1cccc(-n2c(=O)n(C3CC3)c(=O)c3c(Nc4ccc(I)cc4F)n(C)c(=O)c(C)c32)c1,0.278,0.158,-0.0489,-0.226,0.0617,-0.114,-0.491,0.181,0.129,0.158,0.324
CO[C@H]1C[C@@H]2CC[C@@H](C)[C@@](O)(O2)C(=O)C(=O)N2CCCC[C@H]2C(=O)O[C@H]([C@H](C)C[C@@H]2CC[C@@H](OP(C)(C)=O)[C@H](OC)C2)CC(=O)[C@H](C)/C=C(\C)[C@@H](O)[C@@H](OC)C(=O)[C@H](C)C[C@H](C)/C=C/C=C/C=C/1C [Deforolimus (MK-8669)],0.241,-0.292,-0.044,0.262,0.178,-0.232,0.0405,-0.0745,0.0613,0.151,0.142
Cc1nc(NC(=O)N2CCC[C@H]2C(N)=O)sc1-c1ccnc(C(C)(C)C(F)(F)F)c1 [Alpelisib (BYL719)],-0.308,0.0272,-0.0493,-0.0979,0.131,-0.123,0.0754,-0.0947,0.0988,0.0495,-0.125
Cc1cc(C(=O)NOCCO)c(Nc2ccc(I)cc2F)n(C)c1=O,-0.0809,0.337,0.0992,-0.257,0.108,0.0532,-0.629,0.22,0.0922,0.224,0.448
COc1cc2ncnc(Nc3ccc(F)c(Cl)c3)c2cc1NC(=O)/C=C/CN1CCCCC1,-0.392,0.516,0.0863,-0.547,-0.404,0.138,-0.698,-0.159,0.343,0.23,0.338
Cc1c(NC(=O)OC[C@@H]2COCCN2)cn2ncnc(Nc3ccc4c(cnn4Cc4cccc(F)c4)c3)c12,-0.228,0.182,0.0831,0.0553,-0.0763,-0.136,-0.29,-0.0881,0.0831,0.0753,0.0967
CN1CCN(c2nc(C3=C(c4c[nH]c5ccccc45)C(=O)NC3=O)c3ccccc3n2)CC1 [Sotrastaurin (AEB071)],0.195,-0.104,0.0333,0.144,0.268,0.0348,-0.0912,0.155,0.0742,-0.26,-0.0765
CC(C)NC[C@@H](C(=O)N1CCN(c2ncnc3c2[C@H](C)C[C@H]3O)CC1)c1ccc(Cl)cc1 [Ipatasertib (GDC-0068)],-0.688,-0.297,-0.0598,0.241,-0.0739,-0.228,0.0863,-0.0989,0.0644,0.0919,-0.0823
Cc1ccc([N+](=O)[O-])cc1S(=O)(=O)N(C)/N=C/c1cnc2ccc(Br)cn12,-0.252,0.101,0.105,-0.347,-0.118,0.178,-0.147,0.157,0.207,0.0772,0.169
C[C@H](NC(=O)Cc1cc(F)cc(F)c1)C(=O)N[C@@H]1C(=O)N(C)c2ccccc2-c2ccccc21,-0.303,0.0626,0.0325,-0.0914,0.0414,-0.0336,-0.123,-0.138,-0.0477,-0.12,-0.114
C=CC(=O)Nc1cccc(Sc2nc(Nc3ccc(N4CCN(C)CC4)cc3)ncc2Cl)c1,-0.364,0.467,0.0576,-0.418,-0.318,0.106,-0.698,0.15,0.172,0.174,0.338
O=C(Nc1cc(C(F)(F)F)cc(C(F)(F)F)c1)c1cc(Cl)ccc1O,-0.694,0.372,0.146,-0.27,0.0561,0.485,-0.0507,0.113,0.101,0.111,0.257
CC(C)n1nc(-c2ccc3oc(N)nc3c2)c2c(N)ncnc21,-0.075,0.0862,0.0627,0.217,-0.392,-0.124,-0.188,-0.194,0.164,0.0979,0.144
CCN1CCN(Cc2ccc(Nc3ncc(F)c(-c4cc(F)c5nc(C)n(C(C)C)c5c4)n3)nc2)CC1,-0.454,0.2,0.128,-0.473,-0.118,0.484,0.0461,0.34,0.767,0.239,0.183
COc1cc2ncnc(Nc3ccc(F)c(Cl)c3)c2cc1OCCCN1CCOCC1 [Gefitinib (Iressa)],-0.363,0.5,0.0998,-0.3,-0.282,0.136,-0.664,0.166,0.25,0.184,0.4
COc1ccc(-c2ccc3c(N4CCOCC4)nc(N4C[C@@H](C)O[C@@H](C)C4)nc3n2)cc1CO,-0.124,-0.302,-0.0717,-0.114,-0.0964,-0.246,0.079,0.0459,0.0519,0.0599,-0.085

SMILES,AKT reporter activity score (PC9 [1]),RAR reporter activity score (PC9 [2]),PKC reporter activity score (PC9 [3]),PKA reporter activity score (PC9 [4]),p38 reporter activity score (PC9 [5]),HIF reporter activity score (PC9 [6]),ERK reporter activity score (PC9 [7]),JNK reporter activity score (PC9 [8]),WNT reporter activity score (PC9 [9]),NFkB reporter activity score (PC9 [10]),YAP/TAZ reporter activity score (PC9 [11])
O=C(NCCCNc1nc(Nc2cccc(NC(=O)N3CCCC3)c2)ncc1I)c1cccs1,-0.261,-0.0747,0.054,-0.174,0.125,-0.0537,-0.0698,-0.102,-0.101,0.0689,-0.0931
CO[C@H]1C[C@@H]2CC[C@@H](C)[C@@](O)(O2)C(=O)C(=O)N2CCCC[C@H]2C(=O)O[C@H]([C@H](C)C[C@@H]2CC[C@@H](O)[C@H](OC)C2)CC(=O)[C@H](C)/C=C(\C)[C@@H](O)[C@@H](OC)C(=O)[C@H](C)C[C@H](C)/C=C/C=C/C=C/1C [Rapamycin (Sirolimus)],0.0788,-0.291,-0.0424,0.0838,-0.0405,-0.242,0.0931,-0.0966,0.0535,0.0606,0.12
O=C(/C=C/c1cccc(S(=O)(=O)Nc2ccccc2)c1)NO [Belinostat (PXD101)],-0.067,0.675,0.12,-0.172,-0.223,0.488,-0.315,-0.122,0.155,0.0869,0.484
Cc1[nH]nc2ccc(-c3cncc(OC[C@@H](N)Cc4ccccc4)c3)cc12,-0.173,-0.385,-0.0808,-0.173,0.056,-0.128,-0.166,0.272,0.113,,-0.247
Cn1c(=O)c(F)c(Nc2ccc(I)cc2F)c2c(=O)n(C[C@@H](O)CO)cnc21,0.104,0.28,0.0748,-0.176,0.193,0.0238,-0.525,0.245,-0.0866,0.274,0.513
C=CC(=O)Nc1cccc(Oc2nc(Nc3ccc(N4CCN(C)CC4)cc3)ncc2Cl)c1,,0.418,0.125,,-0.271,0.164,-0.662,0.152,0.124,0.166,0.333
C=CC(=O)N1CCC[C@@H](n2nc(-c3ccc(Oc4ccccc4)cc3)c3c(N)ncnc32)C1,-0.461,0.562,,,-0.409,0.169,-0.667,-0.17,0.283,,0.322
CN(C)C/C=C/C(=O)Nc1cc2c(Nc3ccc(F)c(Cl)c3)ncnc2cc1O[C@H]1CCOC1 [Afatinib (BIBW2992)],-0.37,,0.191,,0.229,0.0949,-0.615,0.173,0.34,0.208,0.397
Nc1ncnc2c1c(-c1cnc3[nH]ccc3c1)nn2C1CCCC1,-0.463,0.646,0.116,,-0.374,0.183,-0.379,-0.111,0.0862,0.128,0.258
CCN1CCN(Cc2ccc(-c3cc4c(N[C@H](C)c5ccccc5)ncnc4[nH]3)cc2)CC1,-0.376,0.505,,-0.379,-0.36,0.189,-0.726,0.193,0.184,0.161,0.381
O=C(NOC[C@H](O)CO)c1ccc(F)c(F)c1Nc1ccc(I)cc1F,0.136,0.142,0.094,-0.18,-0.265,-0.129,-0.452,0.303,0.0484,0.228,0.42
CC(C)CC(=O)Nc1n[nH]c2c1CN(C(=O)C1CCN(C)CC1)C2(C)C,-0.35,0.417,,-0.15,-0.296,0.227,-0.107,-0.179,0.117,0.167,0.244
COc1ccc(-c2cc3c(C)nc(N)nc3n([C@H]3CC[C@H](OCCO)CC3)c2=O)cn1,-0.424,0.107,-0.0883,-0.172,-0.364,-0.153,0.0981,-0.166,0.0844,-0.0647,0.155
CC(C)n1nc(-c2cc3cc(O)ccc3[nH]2)c2c(N)ncnc21,-0.0564,-0.222,-0.0669,0.116,0.0578,-0.329,-0.108,-0.0693,0.0845,0.195,0.186
CCN(CC)CCNC(=O)c1c(C)[nH]c(/C=C2\C(=O)Nc3ccc(F)cc32)c1C [Sunitinib Malate (Sutent)],0.076,-0.28,-0.0463,0.13,0.139,-0.147,0.0665,0.0727,-0.103,-0.134,-0.0629
CN1CC[C@H](c2c(O)cc(O)c3c(=O)cc(-c4ccccc4Cl)oc23)[C@H](O)C1 [Flavopiridol hydrochloride],,,,-0.608,-0.475,0.353,-0.633,-0.208,0.153,0.123,0.371
